Shown are actives, neighbours in structure and some others; about 6.9% of the full set was active somewhere.
VDR inh = Inhibitors of the vitamin D receptor (VDR): qHTS | Vitamin D3 receptor (Homo sapiens), P11473 | VDR-SRC2-3 peptide fluorescence polarization, 2 h | Potency, µM, for inactives: max response, negative = inhibition, most hits filed as inhibitors | 400,000 tested, 0.93% active | AID 504847, 2011; also: % is scaled to controls: 0 for no effect and ±100 for the full control effect
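FP read-out; VDR + SRC2-3 coactivator peptide; 23 nl compound by pintool; 2 h RT incubation; reagents held at 4 deg C, protected from light.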
HP1b binding inh = HTS for Inhibitors of HP1-beta Chromodomain Interactions with Methylated Histone Tails; Chromobox protein homolog 1 (Homo sapiens), P83916; AlphaScreen HP1-beta / biotin-H3K9me3 peptide binding; Potency, µM (highest dose often 114 µM), inactives show top-dose activity change, negative = inhibition, usual class: inhibitors; 390,000 tested, 0.56% active; also: nearly all actives have a fitted effect of over 70% in size
Target sequence (P83916 whole entry, looked up): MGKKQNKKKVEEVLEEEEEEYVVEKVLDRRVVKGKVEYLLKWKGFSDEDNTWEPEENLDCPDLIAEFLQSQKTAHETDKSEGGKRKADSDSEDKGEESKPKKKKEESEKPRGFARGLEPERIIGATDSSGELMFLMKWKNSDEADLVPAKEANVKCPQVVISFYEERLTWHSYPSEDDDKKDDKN
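Compound inhibition of the preformed complex between 50 nM HP1-beta and 50 nM biotinylated H3K9me3 peptide was read by AlphaScreen. Buffer was PBS pH 7.4 with 0.01% Tween-20. Incubations ran 30 min at room temperature, with 10 ug/mL donor/acceptor beads.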
PLK1 PBD block = qHTS for Inhibitors of PLK1-PDB (polo-like kinase 1 - polo-box domain): Primary Screen; Plk1 PBD binding of FITC phosphopeptide, fluorescence polarization; Potency, µM, for the others: max response, negative = inhibition, actives largely listed as inhibitors; 360,000 tested, 2.8% active; AID 720504, 2013; also: series mostly up to about 57 µM; % is scaled to controls: 0 for no effect and ±100 for the full control effect; nearly all actives have a fitted effect of over 65% in size
JMJD2A Tudor inh = qHTS Assay for Inhibitors of JMJD2A-Tudor Domain | Lysine-specific demethylase 4A (Homo sapiens), O75164 | AlphaScreen JMJD2A-Tudor / H3K4me3 peptide binding | Potency, µM (highest dose often 114 µM), for inactives: top-dose activity change, negative = inhibition, usual class: inhibitors | 390,000 tested, 4.4% active; also: % is scaled to controls: 0 for no effect and ±100 for the full control effect; nearly all actives have a fitted effect of over 50% in size
L3MBTL1 inh = qHTS Assay for the Inhibitors of L3MBTL1. AID 485360, 2010. AlphaScreen L3MBTL1–H3K9me1 peptide binding. Lethal(3)malignant brain tumor-like protein 1 (Homo sapiens), Q9Y468. 230,000 tested, 0.66% active. Potency, µM (titrated, usually from 57.1 µM), for inactives: at the top dose activity, negative = inhibition, actives largely listed as inhibitors; also: % is scaled to controls: 0 for no effect and ±100 for the full control effect; nearly all actives have a fitted effect of over 60% in size
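Read-out is AlphaScreen signal from streptavidin donor and nickel chelate acceptor beads (10 ug/mL final each) bridging L3MBTL1 (50 nM) and biotinylated K9-monomethylated H3(1-15) peptide (75 nM), after 30 min compound exposure at room temperature.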
BAZ2B inh = qHTS Assay for Inhibitors of BAZ2B. AlphaScreen BAZ2B-H3K14Ac peptide displacement. Potency, µM (doses to about 114 µM), inactives show top-dose activity change, negative = inhibition, hits mostly inhibitors. 360,000 tested, 4.4% active. Bromodomain adjacent to zinc finger domain protein 2B (Homo sapiens), Q9UIF8. AID 504333, 2011; also: % is scaled to controls: 0 for no effect and ±100 for the full control effect; nearly all actives have a fitted effect of over 60% in size
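In this displacement format the biotinylated H3(5-23) peptide acetylated at Lys14 serves as ligand at 50 nM, with BAZ2B at 50 nM in PBS pH 7.4 containing 0.01% Tween-20. Donor and acceptor beads are 10 ug/mL final.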
VDR confirm = qHTS for Inhibitors of the vitamin D receptor (VDR): Hit Validation in Primary Screen. shares compounds with VDR inh. VDR-coactivator inhibition assay, qHTS confirmation. Potency, µM, most hits filed as inhibitors. 840 tested, 89% active
VDR FP fluor = qHTS for Inhibitors of the vitamin D receptor (VDR): Hit Validation using a Fluorescein Assay; VDR-coactivator binding, fluorescein fluorescence polarization; 840 tested, 48% active; Potency, µM (titrated, usually from 57.1 µM), without a hit: at the top dose activity change, negative = inhibition, usual class: inhibitors; shares compounds with VDR inh
VDR bla = qHTS for Inhibitors of the vitamin D receptor (VDR): Hit Validation using a Beta-Lactamase Assay; shares compounds with VDR inh; Potency, µM (series often up to 46.1 µM), for the others: at the highest dose activity change, negative = inhibition, hits mostly inhibitors; VDR beta-lactamase reporter cells, FRET ratio; cells co-treated with VDR agonist LG190178; AID 602202, 2012; 840 tested, 23% active; also: % is scaled to controls: 0 for no effect and ±100 for the full control effect
VDR viability = qHTS for Inhibitors of the vitamin D receptor (VDR): Hit Validation using a Cytotoxicity Assay; 840 tested, 18% active; cytotoxicity counter-screen, cell viability, qHTS; Potency, µM (doses to about 48.3 µM), inactives show at the top dose activity change, negative = cytotoxicity, actives largely listed as cytotoxic; shares compounds with VDR inh;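 also: plate controls were DMSO for no effect and high-concentration cycloheximide for full effect; nearly all actives have a fitted effect of over 75% in size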
The depositor's hits bear a star; u = inconclusive; x = no result given; [ ] = remark or other dose. Calls follow the shape of the dose curve; as a rule, active = well fitted curve in the direction sought with a large enough effect; inconclusive = small, poorly fitted or top-dose-only effect, or another doubt; inactive = no such curve, though single readings can be large; an effect the other way counts as inactive or inconclusive. Potency is read from the fitted curve at half-maximal effect.

SMILES | VDR inh | HP1b binding inh | PLK1 PBD block | JMJD2A Tudor inh | L3MBTL1 inh | BAZ2B inh | VDR confirm | VDR FP fluor | VDR bla | VDR viability
COc1ccc2c(c1)OC(C)(C)C(c1ccccc1)C2c1ccc(OCCN2CCCC2)cc1 (stereo not drawn) | -7% | x | x | x | x | x | x | x | x | x
COc1ccc(C(=O)/C=C/c2ccccc2F)c(OC(=O)c2ccc([N+](=O)[O-])cc2)c1 | u | -11% | -2% | u | -7% | -35%[57.1 µM] | u | 6.3µM* | u | -23%
N#CC1=C(N)C(C#N)(C#N)[C@H](c2cccnc2)[C@H]2CN(C(=O)OCc3ccccc3)CC=C12 | 13µM* | 29% | u | -9% | -14% | -21% | 27* | u | 33% | 13%
COc1ccccc1/C=C/c1onc(C)c1S(=O)(=O)N1CCC(C(=O)N2CCC(C)CC2)CC1 | 14% | 15% | x | -11% | x | 3% | x | x | x | x
CS(=O)(=O)c1ncc(Cl)c(C(=O)Nc2ccc(OC(F)F)cc2)n1 | 10µM* | 35% | 24µM* | -10% | -5% | 5% | 8.4* | 8.9µM* | u | 13µM*
CSc1ccc(/C=N/NC(=O)c2cc(O)cc(O)c2)cc1 | -2% | 19% | 2% | -28% | -7% | -7% | x | x | x | x
COCCn1c(=O)cnc2cnc(OC)nc21 | 9% | x | x | x | x | x | x | x | x | x
CCOC(=O)COc1ccc(/C=C/[N+](=O)[O-])c(OCC(=O)OCC)c1 | 13µM* | 12% | u | -5% | 4% | -24% | 6.7* | u | u | 13µM*
COc1ccc(C(=O)N2CCC3(CC2)CCN(c2ccccc2)CC3)cc1 | -17% | x | x | x | x | x | x | x | x | x
CN(C)S(=O)(=O)c1cccc(NC(=S)NC(=O)c2ccco2)c1 | -8% | 18% | -3% | u | -12% | -6% | x | x | x | x
COc1cc(/C=C2\C(=O)ON=C2c2ccccc2)cc(Cl)c1O | 45µM* | 45µM* | u | 22µM* | -25% | 45µM* | 5.3* | 199% | u | -28%
N#CC(C#N)=NNc1ccc(S(=O)(=O)N2CCCCC2)cc1 | 8.9µM* | -35% | -24% | 40µM* | -22% | u | 6.7* | 3.2µM* | -8% | u
CN1CCN(C(c2ccc(Br)cc2)c2cc(Cl)c3cccnc3c2O)CC1 (stereo not drawn) | u | u | 5.3µM* | 50µM* | x | 45µM* | 7.9* | 3.2µM* | 23µM* | u

Assay outcomes: PubChem BioAssay, National Center for Advancing Translational Sciences (NCATS)
